{"source": "PubChem BioAssay AID602143", "about": "(Vanderbilt Specialized Chemistry Center, 2011)", "note": "Values without a mark were called inactive. The source made the active and inactive calls. Rule as the data show it: active = remaining activity below about 50%; inactive = the rest."}
{"biological_target": "Phospholipase D2 (Homo sapiens) (UniProt O14939)", "assay": "cellular phospholipase D2 activity inhibition – cell-based, HEK293, single concentration (AID 602143);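 also: tested at 200 nM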", "conditions": "HEK293 cellular PLD2 activity, percent of control; stronger effect = lower value"}
{"molecule": "C[C@@H](CN1CCC(n2c(=O)[nH]c3ccccc32)CC1)NC(=O)c1cc2ccccc2[nH]1", "remaining activity": "0.434% (active)"}
{"molecule": "O=C(CCN1CCC(n2c(=O)[nH]c3ccccc32)CC1)NCc1ccc(Cl)cc1", "remaining activity": "85.2%"}
{"molecule": "O=C(NCCN1CCC(n2c(=O)[nH]c3ccccc32)CC1)c1ccc2cccc3c2c1CC3", "remaining activity": "98%"}
{"molecule": "O=c1[nH]c2ccccc2n1C1CCN(CCNS(=O)(=O)c2cccc(C(F)(F)F)c2)CC1", "remaining activity": "61.1%"}
{"molecule": "O=C(NCCN1CCC(n2c(=O)[nH]c3ccccc32)CC1)N1c2ccccc2C=Cc2ccccc21", "remaining activity": "66.5%"}
{"molecule": "CC(C)[C@@H](CN1CCC(n2c(=O)[nH]c3ccccc32)CC1)NC(=O)[C@@H]1C[C@H]1c1ccccc1", "remaining activity": "74%"}
{"molecule": "O=C(NCCN1CCC(n2c(=O)[nH]c3cc(Cl)ccc32)CC1)c1ccc2ccccc2c1", "remaining activity": "63.9%"}
{"molecule": "Cc1ccc(S(=O)(=O)NCCN2CCC(n3c(=O)[nH]c4ccccc43)CC2)cc1", "remaining activity": "77.3%"}
{"molecule": "C[C@@H](CN1CCC2(CC1)CN(S(C)(=O)=O)c1ccccc12)NC(=O)c1ccc2ccccc2c1", "remaining activity": "115%"}
{"molecule": "C[C@@H](CN1CCC(n2c(=O)[nH]c3cc(-c4ccc(F)c(F)c4)ccc32)CC1)NC(=O)[C@H]1C[C@@H]1c1ccccc1", "remaining activity": "80.4%"}
{"molecule": "COc1ccc(S(=O)(=O)NCCN2CCC(n3c(=O)[nH]c4ccccc43)CC2)cc1OC", "remaining activity": "77.1%"}
{"molecule": "C[C@@H](CN1CCC(n2c(=O)[nH]c3ccccc32)CC1)NC(=O)c1ccc(C(F)(F)F)cc1", "remaining activity": "76.2%"}
{"molecule": "C[C@@H](CN1CCC(n2c(=O)[nH]c3ccccc32)CC1)NC(=O)c1ccc(F)c(F)c1", "remaining activity": "75.6%"}
{"molecule": "CS(=O)(=O)NCCN1CCC(n2c(=O)[nH]c3ccccc32)CC1", "remaining activity": "96.5%"}
{"molecule": "O=C(NCCN1CCC(C(=O)NCC2CC2)CC1)c1ccc2ccccc2c1", "remaining activity": "108%"}
{"molecule": "C[C@@H](CN1CCC(n2c(=O)[nH]c3ccccc32)CC1)NC(=O)c1cc2ccccc2s1", "remaining activity": "38.6% (active)"}
{"molecule": "O=C(NCCN1CCC2(CC1)CCN(c1ccccc1)C2=O)c1cnc2ccccc2c1", "remaining activity": "42.3% (active)"}
{"molecule": "C[C@@H](CN1CCC(n2c(=O)[nH]c3ccc(F)cc32)CC1)NC(=O)c1ccc(F)c(F)c1", "remaining activity": "52.6%"}
{"molecule": "Cc1cc(C)c(S(=O)(=O)NCCN2CCC(n3c(=O)[nH]c4ccccc43)CC2)c(C)c1", "remaining activity": "98.8%"}
{"molecule": "C[C@@H](CN1CCC(n2c(=O)[nH]c3cc(F)ccc32)CC1)NC(=O)c1ccc(F)c(F)c1", "remaining activity": "85.2%"}
{"molecule": "C[C@@H](CN1CCC(n2c(=O)[nH]c3ccccc32)CC1)NC(=O)c1ccc2ncccc2c1", "remaining activity": "82.2%"}
{"molecule": "C[C@@H](CN1CCC(c2nc3ccc(F)cc3[nH]2)CC1)NC(=O)[C@H]1CC1c1ccccc1", "note": "(some centres not stated)", "remaining activity": "92.5%"}
{"molecule": "C[C@@H](CN1CCC2(CC1)CN(S(C)(=O)=O)c1ccccc12)NC(=O)c1cnc2ccccc2c1", "remaining activity": "136%"}
{"molecule": "C[C@@H](CN1CCC2(CCc3ccccc32)CC1)NC(=O)c1cnc2ccccc2c1", "remaining activity": "108%"}
{"molecule": "O=C(NCCN1CCC(n2c(=O)[nH]c3ccccc32)CC1)c1cscn1", "remaining activity": "57.9%"}
{"molecule": "O=C(NCCN1CCN(c2ncccn2)CC1)c1ccc2ccccc2c1", "remaining activity": "90.4%"}
{"molecule": "O=c1[nH]c2ccccc2n1C1CCN(CCN2CCCC2)CC1", "remaining activity": "93.8%"}
